M1 PAM: human CHRM1 positive allosteric modulation | CHO-K1 hM1, Fluo-8 calcium fluorescence, ACh EC20; 0% = ACh EC20, 100% = maximal ACh | actives 0.088% (n = 360,000) | AID 588819 | activation, % at 3 µM; in the data active = activation above about 19%, passing the limit was not always enough
Target sequence (P11229 whole entry, looked up): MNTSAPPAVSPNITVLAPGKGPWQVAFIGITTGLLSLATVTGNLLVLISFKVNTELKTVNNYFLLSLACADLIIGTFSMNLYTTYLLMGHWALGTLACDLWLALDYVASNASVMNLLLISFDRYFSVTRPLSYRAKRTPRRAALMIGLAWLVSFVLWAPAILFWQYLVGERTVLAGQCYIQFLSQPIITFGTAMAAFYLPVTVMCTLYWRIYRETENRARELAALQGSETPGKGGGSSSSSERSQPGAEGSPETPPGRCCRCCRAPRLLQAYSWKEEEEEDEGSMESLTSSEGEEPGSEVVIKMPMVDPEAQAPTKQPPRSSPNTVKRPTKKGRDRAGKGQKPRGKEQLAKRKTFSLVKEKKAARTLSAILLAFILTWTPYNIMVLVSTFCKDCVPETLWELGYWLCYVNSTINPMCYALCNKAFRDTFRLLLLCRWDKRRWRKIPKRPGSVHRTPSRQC
CHRM1 agonist: activates human CHRM1 receptor. P11229. CHO-K1 hM1, Fluo-8 calcium fluorescence, agonist mode; 0% DMSO, 100% acetylcholine EC100. activation, % at 3 µM. actives 0.33% (n = 360,000). AID 588814;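 active = activation above the run's mean compound activation plus 3 SD, cut at about 16% in these data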;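 note: peak over basal fluorescence ratio within a 140 s kinetic read after compound addition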
CHO-K1 Ca ag: M1 agonist counterscreen hit in parental CHO-K1 cells | actives 0.48% (n = 360,000) | activation, % at 3 µM | Fluo-8 calcium fluorescence; scaled to maximal ATP response, vehicle zero | AID 602248; in the data active = activation above about 15%;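 note: untransfected CHO-K1 host cells lacking M1 receptor as counterscreen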
CHO-K1 Ca antag: nonselective inhibitor or artifact in parental CHO-K1 cells | inhibition, % at 3 µM | ATP-induced calcium, Fluo-8 fluorescence | actives 0.6% (n = 360,000) | AID 602250;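 active = inhibition above a per-plate cutoff, the plate's mean sample inhibition plus 3 SD, cut at about 24% in these data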;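 note: 0% = DMSO plus EC80 ATP and 100% = DMSO alone without ATP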
CHRM1 antagonist: human CHRM1 antagonism; P11229; CHO-K1 hM1, Fluo-8 calcium fluorescence, ACh EC80 antagonist; inhibition, % at 3 µM; actives 1.3% (n = 360,000);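 active = percent inhibition above its own plate's cutoff, namely the mean of that plate's compound wells plus 3 SD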;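 note: peak over basal fluorescence ratio during 140 s after agonist addition; 0% = ACh EC80 plus DMSO and 100% = DMSO alone without agonist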
CHO-K1 Ca PAM: counter-screen for M1 PAMs: effect in parental CHO-K1 cells | ATP EC20, Fluo-8 calcium fluorescence; 0% at ATP EC20, 100% at ATP max | activation, % at 3 µM | actives 0.02% (n = 360,000) | AID 602247;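 active = activation above the run cutoff, the mean activation of all test compounds plus 3 SD, cut at about 40% in these data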;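 note: peak over basal fluorescence ratio in a 140 s read after ATP addition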
* hit, by the source's call. Sampled rows, rich in hits. Any-hit rate of the full collection: about 2.3%.

SMILES	M1 PAM	CHRM1 agonist	CHO-K1 Ca ag	CHO-K1 Ca antag	CHRM1 antagonist	CHO-K1 Ca PAM
CC(C)N(C)C(=O)c1ccc(OC2CCN(CCc3ccccc3)CC2)cc1	-1	-5	3	-9	-10	15
CCN1CC(CN(C)Cc2nc(-c3ccc(OC)c4ccccc34)oc2C)CC1=O (stereo not given)	7	-4	1	-17	-12	15
CC1(C)N=C(c2ccccc2)C(c2ccccc2)=N1	5	-4	0	-12	-12	13
O=[N+]([O-])c1ccc(S(=O)(=O)NCCc2cn3ccccc3n2)cc1	28*	-1	0	-4	-27	8
CCC(NC(=S)NCc1ccc(F)cc1)c1ccc(C(C)C)cc1 (stereo not given)	-23	2	8	0	97*	-4
CCCCCn1cnnc1SCC(=O)c1c(N)n(C2CC2)c(=O)[nH]c1=O	9	-1	0	7	-13	2
COc1cc(OC)c(-c2nc3ccccc3s2)cc1OC	6	-4	0	-9	-3	1
Cc1ccnc(SCCn2c(N3CCOCC3)nc3c2c(=O)[nH]c(=O)n3C)n1	0	-2	0	0	-14	12
Cn1c(=O)c(-c2cccc(Cl)c2)c(O)c2ccccc21	10	-1	1	3	-12	-2
O=C(CSc1ccccc1F)NCC1(N2CCCCC2)CCCCC1	6	-8	1	-21	-5	10
Cc1[nH]n(-c2ccccc2)c(=O)c1C(c1cccc([N+](=O)[O-])c1O)c1c(C)[nH]n(-c2ccccc2)c1=O	-4	-2	15*	13	15	11
CC(Cc1ccc(Cl)cc1)N1CCC(n2nccc2NC(=O)C2CCCC2)CC1 (stereo not given)	-1	-6	2	-3	-5	-13
Cc1ccc(-n2cc(C(C)(C)C)[nH]c2=S)cc1	-8	-4	0	26*	27	-5
CC(OC(=O)c1ccc(F)c(S(=O)(=O)N2CCOCC2)c1)C(=O)NC1CCCC1 (stereo not given)	4	-2	0	27*	-7	-11
CCCN(CCC)S(=O)(=O)c1ccc(NS(=O)(=O)c2ccc(F)cc2)cc1	-1	-2	2	-2	4	11
CCC1CCCCN1CCCNC(=O)Cn1nc(C)n2nc(-c3ccccc3)cc2c1=O (stereo not given)	2	-14	0	-15	-13	4
COc1ccc(C(=O)C(C)[n+]2ccc(C)c3ccccc32)cc1[N+](=O)[O-] (stereo not given)	-22	-4	2	16	43*	-9
O=[N+]([O-])c1ccc(CN2[C@H](COCc3ccccc3)[C@@H](N3CCCC3)CS2(=O)=O)cc1	-2	-4	1	3	0	7
Cc1cc(C)cc(NC(=O)c2nnn(Cc3cc(C)ccc3C)c2N)c1	-3	26*	3	21	6	-14
CCN(CC)S(=O)(=O)c1cccc(NC2=NCCCCC2)c1	-5	-7	1	-2	27*	4
O=C(COC(=O)c1ccc(O)cc1O)NC(=O)Cc1ccccc1	2	33*	18*	-1	4	12
Cc1ccc2sc(N3CCN(CCNC(=O)c4ccco4)CC3)nc2c1C	3	-2	20*	-5	-4	2
CCOC(=O)N1CCC(N2CCN(S(=O)(=O)c3ccc(C)cc3)CC2)CC1	-2	24*	1	-7	-7	15
CC1(C)C[C@H]2C3=CCC4[C@@]5(C)CC[C@H](O[C@@H]6O[C@H](C(=O)O)[C@@H](O)[C@H](O)[C@H]6O)[C@@](C)(CO)C5CC[C@@]4(C)[C@]3(C)C[C@H](O)[C@@]2(CO)[C@@H](O)[C@@H]1O (stereo not given in full)	9	-4	0	-2	-4	0
O=C(Cc1ccc(Cl)cc1)Nc1ccccc1Sc1ccccc1	0	-9	1	-8	-3	14
SMILES	M1 PAM	CHRM1 agonist	CHO-K1 Ca ag	CHO-K1 Ca antag	CHRM1 antagonist	CHO-K1 Ca PAM
C[N+]1(CCCCCCC(=O)/C=N/O)CCCCCC1	0	-4	0	1	-2	16
Cc1ccc(CN/C=C/C(=O)c2ccc(Br)cc2)cc1	4	-5	2	-26	-13	30
CN(C)C(=O)c1cccc(-c2cccc(-c3nc(C(=O)NCc4ccccc4)cc4c3[C@@H](CCO)N(S(=O)C(C)(C)C)C4)c2)c1 (stereo not given in full)	-13	-5	5	25*	23	-9
COc1ccc(C(=O)N2c3ccc(F)cc3CCC2C)cc1OC (stereo not given)	-4	-5	0	16	7	-6
COc1ccc2c(c1)C(=O)N1[C@H]3c4cc(C)ccc4OC[C@@H]3[C@H](c3ccccc3)[C@]1(C)C(=O)N2	-32	-8	0	-7	60*	10
CCOC(=O)C1CCCN(C(=O)COc2ccc(S(=O)(=O)N3CCOCC3)cc2)C1 (stereo not given)	-4	31*	0	5	11	-7
Nc1c([N+](=O)[O-])c(=O)sc2ccccc12	10	-5	15*	-1	-5	10
C(#Cc1ccccc1)CN1CCCCC1	-6	-15	3	-12	1	18
C=CCSc1nc2sc(C)c(C)c2c(=O)[nH]1	-20	-10	0	2	39*	-1
Cc1ccc(S(=O)(=O)NC(C(=O)Oc2ccc3c(C)c(Cl)c(=O)oc3c2)c2ccccc2)cc1 (stereo not given)	-3	-6	0	0	9	0
COc1cccc(C(C)NC(=O)C2CCCC2)c1 (stereo not given)	14	-1	0	-3	-13	4
COc1cc(NC(=O)CN2C(=O)C(C)N(c3ccc(C)cc3)C2=O)cc(OC)c1 (stereo not given)	6	-3	1	2	-6	-2
c1ccc(CNc2nc(NCc3cccs3)nc3ccsc23)cc1	-21	14	16*	14	25	11
COC(=O)c1ccc(N)nc1	-1	22*	0	2	-2	-11
O=C(NCCc1ccccc1)C1CCN(S(=O)(=O)c2ccc(-n3cnnn3)cc2)CC1	4	-3	1	-4	-8	18
O=C(Nc1nc(-c2cc3ccccc3o2)cs1)c1ccc(S(=O)(=O)N2CCCC2)cc1	-8	2	2	17	10	-10
